The nature of assay [1]: NCI Yeast Anticancer Drug Screen. Data for the rad50 strain (AID 155).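 Also: 0% = growth of vehicle-only cultures of the same strain.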 As to conditions: S. cerevisiae rad50 strain growth inhibition; at 50.0 µM; hits give high values. The gist of the method:
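Relative growth inhibition (compound vs vehicle) was measured in yeast with a defined repair-gene alteration.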

A short description of assay [2]: NCI Yeast Anticancer Drug Screen. Data for the mec2-1 strain (AID 157). As to conditions: S. cerevisiae mec2-1 strain, at 50.0 µM, hits give high values. In outline: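 Each compound was tested on mec2-1 yeast, a strain altered in DNA damage repair or cell cycle control. Growth inhibition is reported relative to vehicle.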
Assay [3] can be described thus: NCI Yeast Anticancer Drug Screen. Data for the sgs1 mgt1 strain (AID 161).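 Also: 0% = growth of cultures given vehicle only.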 Particulars: S. cerevisiae sgs1 mgt1 strain, at 50.0 µM, hits give high values. The gist of the method: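 Test agents were incubated with a DNA-repair-mutant yeast strain. Growth was then read and compared against vehicle-treated controls.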
The nature of assay [4]: NCI Yeast Anticancer Drug Screen. Data for the cln2 rad14 strain (AID 165).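 Also: 0% = growth equal to vehicle treated cultures.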 As to conditions: S. cerevisiae cln2 rad14 strain, at 50.0 µM, hits give high values. The gist of the method: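 Test compounds were added to cln2 rad14 yeast cultures; inhibition of growth was then determined by comparison with vehicle treatment.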
Assay [5] in a line: NCI Yeast Anticancer Drug Screen. Data for the bub3 strain (AID 167). As to conditions: S. cerevisiae bub3 mutant strain, at 50.0 µM, hits give high values. In outline:
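Screening used yeast with an engineered genetic alteration affecting cell cycle control. Compound-exposed cultures were compared with vehicle cultures, and reduced growth was taken as inhibition.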

Assay [6] is described as follows: NCI Yeast Anticancer Drug Screen. Data for the mlh1 rad18 strain (AID 175). As to conditions: S. cerevisiae mlh1 rad18 strain growth inhibition; at 50.0 µM; hits give high values. In outline: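 Inhibition values reflect reduced growth of mutant yeast versus vehicle-treated controls following compound exposure; the mutations affect DNA damage repair.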

Compounds without any hit were thinned out: in the full panel of roughly 79,000, 15% have a hit. Unmarked numbers belong to inactive results. The source made the active and inactive calls. Rule as the data show it: active = growth inhibition above about 70%; inactive = the rest.

In the case of `O=[N+]([O-])C1C2CCC(C2)C1c1ccccc1` (stereo not given), the growth inhibition in assay [1] was 9.55%; in assay [2], -3.75%; in assay [3], -0.55%; in assay [4] it was -2.05%; in assay [5] it was 14.9%; in assay [6], -0.2%.

As for `O=C(Oc1ccc2ccccc2c1CN1CCOCC1)c1ccc([N+](=O)[O-])cc1`, the growth inhibition was 45.8% in assay [1]; 29.9% in assay [2]; 33.8% in assay [3]; 30.1% in assay [4]; 35.5% in assay [5]; 52% in assay [6].

In the case of `COc1ccccc1NC(=O)C1=C(C)NC(C)=C(C(=O)Nc2ccccc2OC)C1c1ccc(C(C)C)cc1`, the growth inhibition in assay [1] is 18.2%; in assay [2] it was 3.35%; in assay [3] it was 11.8%; in assay [4], 29.6%; in assay [5] it was -11.8%; in assay [6], 33.8%.

As to `COC(CNCCO)c1ccccc1` (stereo not given), the growth inhibition was 3.1% in assay [1]; -17.6% in assay [2]; -0.45% in assay [3]; -89.2% in assay [4]; -6.15% in assay [5]; -5.45% in assay [6].

With `C(=Nc1ccc2c(c1)Cc1ccccc1-2)c1ccc2c(c1)OCO2`, the growth inhibition in assay [1] is 8.75%; in assay [2], -10.1%; in assay [3] it was 9.75%; in assay [4], -2.1%; in assay [5], 3.05%; in assay [6] it was 15.4%.

In the case of `C=C1CC[C@H]2C(C)=CC[C@H]3C(=C)C(=O)O[C@@H]3[C@@H]12`, the growth inhibition in assay [1] is -36.4%; in assay [2], -17%; in assay [3] it was -24.1%; in assay [4], -3.9%; in assay [5], -15.4%; in assay [6], -6%.

`Cc1nn(C(=O)c2ccc(Cl)cc2)c2c1C(c1ccccc1O)SC(N)=N2` (stereo not given): the growth inhibition is -29.9% in assay [1]; -47.1% in assay [2]; -30.1% in assay [3]; -1.45% in assay [4]; -11.5% in assay [5]; -25.1% in assay [6].

For `O=C(O)c1cc([N+](=O)[O-])ccc1Oc1cccc([N+](=O)[O-])c1`, the growth inhibition in assay [1] is -30.9%; in assay [2] it was -1.2%; in assay [3], 1.2%; in assay [4], 27%; in assay [5], 2.95%; in assay [6] it was -8.25%.

On to `[Mn+2].[NH-]CC(=O)NC(Cc1ccccc1)C(=O)O.[NH-]CC(=O)NC(Cc1ccccc1)C(=O)O` (stereo not given), for which the growth inhibition was -15.5% in assay [1]; -11.3% in assay [2]; -10.7% in assay [3]; -34.2% in assay [4]; 4.05% in assay [5]; -8% in assay [6].

`C1=C(c2ccccc2)Cc2ccccc21`: the growth inhibition in assay [1] is 13.4%; in assay [2], 24.4%; in assay [3], 19.9%; in assay [4], -14.8%; in assay [5], 15.4%; in assay [6], 23.9%.

`CCOC(=O)c1cnc2ccccc2c1OCC`: the growth inhibition in assay [1] was -5.45%; in assay [2] it was -12.2%; in assay [3], -6.5%; in assay [4] it was -43.9%; in assay [5], 2.55%; in assay [6], 0.55%.

In the case of `CNc1ccc(C)cc1S(=O)(=O)c1ccccc1[N+](=O)[O-]`, the growth inhibition was 65.5% in assay [1]; 42.5% in assay [2]; 58.1% in assay [3]; 29.2% in assay [4]; 47.1% in assay [5]; 16.1% in assay [6].

For the compound `O=C1c2cc([N+](=O)[O-])ccc2-c2c(Cl)cc(NC(=O)C(F)(F)F)cc21`, the growth inhibition in assay [1] is -0.5%; in assay [2] it was -11.3%; in assay [3], 1.65%; in assay [4], -40%; in assay [5], 6.9%; in assay [6] it was -2.55%.

`CCOC(CSc1cc(C)c2ccccc2n1)OCC`: the growth inhibition in assay [1] was 14.1%; in assay [2], -0.05%; in assay [3], -11.2%; in assay [4] it was 3.35%; in assay [5], 0.2%; in assay [6], -15.2%.

Regarding `c1ccc(-c2cc3cc4c(cc3[nH]2)Oc2ccccc2O4)cc1`, the growth inhibition in assay [1] is 5.45%; in assay [2], 14.4%; in assay [3] it was 18.4%; in assay [4], 10.8%; in assay [5], 5.2%; in assay [6], 3.1%.

Regarding `O=C(O)C(Br)C(Br)C(=O)Nc1ccc(Br)cc1` (stereo not given), the growth inhibition was -6.35% in assay [1]; -24.4% in assay [2]; 22.8% in assay [3]; -3.85% in assay [4]; 34.1% in assay [5]; 27.4% in assay [6].

As for `CSc1cc2c(cc1[N+](=O)[O-])C(=O)c1ccccc1-2`, the growth inhibition is -1.85% in assay [1]; 5.75% in assay [2]; 0.8% in assay [3]; 0.6% in assay [4]; 4.05% in assay [5]; 5.6% in assay [6].

Turning to `Clc1ccc(-c2nc3ccccc3cc2N2CCOCC2)cc1`, the growth inhibition was 70.5% (active) in assay [1]; 52% in assay [2]; 47.9% in assay [3]; 49.7% in assay [4]; 39.5% in assay [5]; 82.5% (active) in assay [6].

Take `COc1cc2c(c(OC)c1OC)-c1ccc(OC)c(=O)cc1[C@@H](NC(=O)c1ccccc1)CC2`: the growth inhibition in assay [1] was 11.7%; in assay [2], 7.15%; in assay [3], 18.7%; in assay [4], -0.05%; in assay [5] it was 14.2%; in assay [6], 18.9%.

Take `O=C1c2cccc3c(Br)ccc(c23)C(=O)N1C1CCCCCCCCCCC1`: the growth inhibition in assay [1] was 99.2% (active); in assay [2], 99.5% (active); in assay [3] it was 99.5% (active); in assay [4], 98.5% (active); in assay [5], 99.2% (active); in assay [6] it was 99.5% (active).
